In publication PMC5540273 (PLoS ONE, 2017):

What was measured:
Details in all cases: concentration: 1 μM,replicates: in singlicate; n = 1
[1] = test system: JAK1(JH2domain-pseudokinase)
[2] = test system: JAK2(JH1domain-catalytic)
[3] = test system: JAK3(JH1domain-catalytic)
JNK1 = test system: T1, JNK1
T1 construct: gene MAPK8

JNK2 = test system: T2, JNK2
T2 construct: gene MAPK9

JNK3 = test system: T3, JNK3
T3 construct: gene MAPK10

KIT-autoinhibited = test system: KIT-autoinhibited
KIT = test system: KIT
LATS1 = test system: LATS1
LATS2 = test system: LATS2
LCK = test system: LCK
LIMK1 = test system: LIMK1
LIMK2 = test system: LIMK2
LKB1 = test system: T4, LKB1
T4 construct: gene STK11

LOK = test system: T5, LOK
T5 construct: gene STK10

LRRK2 = test system: LRRK2
LTK = test system: LTK
LYN = test system: LYN
LZK = test system: T6, LZK
T6 construct: gene MAP3K13

MAK = test system: MAK
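Further: KINOMEscan kinase panel screen.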

SMILES	%Inh [1] [%]	%Inh [2] [%]	%Inh [3] [%]	%Inh (JNK1) [%]	%Inh (JNK2) [%]	%Inh (JNK3) [%]	%Inh (KIT-autoinhibited) [%]	%Inh (KIT) [%]	%Inh (LATS1) [%]	%Inh (LATS2) [%]	%Inh (LCK) [%]	%Inh (LIMK1) [%]	%Inh (LIMK2) [%]	%Inh (LKB1) [%]	%Inh (LOK) [%]	%Inh (LRRK2) [%]	%Inh (LTK) [%]	%Inh (LYN) [%]	%Inh (LZK) [%]	%Inh (MAK) [%]
CN(c1cccc(CNc2nc(Nc3ccc4c(c3)CC(=O)N4)ncc2C(F)(F)F)c1)S(C)(=O)=O	79	98.1	100	40	31	35	31	57	29	24	42	0	0	5	0	18	60	18	0	0
CN(c1ccccc1CNc1nc(Nc2ccc3c(c2)CC(=O)N3)ncc1C(F)(F)F)S(C)(=O)=O	66	98.6	99.2	64	66	63	0	38	65	76	78	0	0	0	57	20	81	26	0	16
CNC(=O)c1ccccc1Nc1nc(Nc2cccc(CS(C)(=O)=O)c2)ncc1C.O=CO [GSK1520489]	97.8	98.7	99.9	99.9	99.7	99.9	62	97.8	71	69	99.8	47	0	0	99.8	90	89	95.1	97.3	0
Cl.Cl.NC[C@H](CC1CCCCC1)NC(=O)c1ccc(-c2ccnc3[nH]ccc23)s1 [GSK1581428]	0	97.2	99.7	18	11	8	0	65	89	95.3	37	0	0	50	31	49	0	0	0	0
c1ccc(Oc2ccc(Nc3ccnc4ccc(-c5ccccn5)cc34)cc2)cc1 [GW407034]	0	22	0	20	16	18	0	45	1	0	83	5	0	0	0	5	0	22	0	59
Cc1ccc2c(-c3ccnc(Nc4ccc(C(F)(F)F)cc4)n3)cnn2n1 [GW819776]	57	29	0	91.5	53	78	34	78	0	0	10	2	0	24	16	0	28	1	0	20
COc1cccc(CNC(=O)NC2CCN(c3ccnc(Nc4cc(OC)c(OC)c(OC)c4)n3)C2)c1 (stereo not shown) [GSK1379765]	11	89	0	29	9	25	0	60	0	5	34	9	82	0	49	0	78	0	32	31
O=C(Nc1ccccc1)c1cccc(Oc2ccc3nccn3n2)c1	10	10	6	8	1	6	8	98.4	0	91.6	13	12	23	0	7	0	20	4	0	32
CN1CCN(CCNc2nc3cc(Oc4ccc(NC(=O)Nc5cc(C(F)(F)F)ccc5F)cc4)ccc3[nH]2)CC1.Cl.Cl [GW768504]	15	5	0	0	0	0	4	99.8	0	0	22	0	2	38	95.2	0	19	12	0	13
Cc1ccc(C(=O)Nc2ccc(Oc3ccc4nc(NC(=O)C5CC5)cn4c3)c(F)c2)c(=O)n1-c1ccccc1	0	81	15	0	0	0	24	100	14	0	99.2	42	21	34	99.9	0	38	57	0	0
Cc1cccc(-c2nc(Nc3ccncc3)c3sccc3n2)n1 [GW869641]	90.2	67	57	46	85	94.6	21	22	11	33	20	11	5	0	79	0	35	18	4	0
